Laboratory results published in PubChem BioAssay (Tox21).
Results filed as inconclusive are left out. A call without a number means that no potency is given here. Active and inactive are the calls of the source. The call rests on the fitted dose curve; in most records, active means well fitted activation curve with a large enough effect in the repeat runs; inconclusive means weak or mixed curves; inactive means flat fitted curve, though single readings scatter.

Assay: A CellTox Green Cytotoxicity Assay to monitor cytotoxicity in HepG2 cells - 40 hour (AID 1224879); further: nearly all actives have a fitted effect of over 40% in size
Settings: CellTox Green fluorescence; series mostly up to 76.8 µM
Outline: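 Read-out is fluorescence of a cyanine dye excluded from live cells that stains DNA of dead HepG2 cells, with signal proportional to cytotoxicity. Plates were read at 0, 8, 16, 24, 32 and 40 h after compound addition.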
Potency means the concentration at half of the fitted maximal effect.

| SMILES | Potency |
| --- | --- |
| CCCCCCCC[Si](OCC)(OCC)OCC | inactive |
| CCC(C)(CCC(C)C)C(=O)[O-].CCC(C)(CCC(C)C)C(=O)[O-].[Zn+2] (configuration not stated) | inactive |
| O=C(COCCOCCOCC(=O)Nc1c(I)cc(I)c(C(=O)O)c1I)Nc1c(I)cc(I)c(C(=O)O)c1I | inactive |
| CN=C(NC#N)NCCSCc1csc(N=C(N)N)n1 | inactive |
| CCC(C)N (configuration not stated) | inactive |
| CCOc1ccc(NC(=O)OC(C)C)cc1OCC | inactive |
| CCCC(C)CC (configuration not stated) | inactive |
| Cc1ncc([N+](=O)[O-])n1CC(O)CCl (configuration not stated) | inactive |
| Cc1nc2ccccc2c(=O)o1 | inactive |
| O=C1c2ccccc2-c2ccccc21 | inactive |
| C/C=C(\C)C(=O)OCC/C=C\CC | inactive |
| CN(C1CCCCC1)S(=O)(=O)c1ccccc1N | inactive |
| Cc1ccc2c(c1)c1c3n2CCNC3CCC1 (configuration not stated) | inactive |
| Cc1ccc(S(=O)(=O)NC(=O)NC2CCCCCCC2)cc1 | inactive |
| NCCc1ccn[nH]1 | inactive |
| COCC(=O)Nc1c(I)c(C(=O)NCC(O)CO)c(I)c(C(=O)N(C)CC(O)CO)c1I (configuration not stated) | inactive |
| CC(=O)OCCCc1ccccc1 | inactive |
| O=S1(=O)CCCC1 | inactive |
| CCCOC(=O)CCCCC(=O)OCCC | inactive |
| CC(CC(=O)O)CC(C)(C)C (configuration not stated) | inactive |
| CC(C)(C)NCCO | inactive |
| c1ccc(CNc2ncnc3nc[nH]c23)cc1 | inactive |
| O=C(O)C(=O)Nc1cccc(-c2nn[nH]n2)c1 | inactive |
| CC(=O)OC(C)c1ccccc1 (configuration not stated) | inactive |
| CCOC(=O)C(=O)c1csc(NC=O)n1 | inactive |
| O=P(O)(O)OCC(O)CO (configuration not stated) | inactive |
| CCCCCCCCCCCCCCCC(=O)NCCO | 8.49 µM (active) |
